Data on 12 molecules can be found in PubChem BioAssay (NCATS).

Results filed as inconclusive are left out. Calls of active or inactive are those of the source. Calls follow the shape of the dose curve; as a rule, active = well fitted curve in the direction sought with a large enough effect; inconclusive = small, poorly fitted or top-dose-only effect, or another doubt; inactive = no such curve, though single readings can be large; an effect the other way counts as inactive or inconclusive.

The test system of one test is MCC-13. Briefly: qHTS assay to identify novel small-molecules to repurpose for Merkel cell carcinoma treatment (AID 1296009). Also: nearly all actives have a fitted effect of over 60% in size. Also: potency is read from the fitted curve at half-maximal effect. Particulars: MCC and control cell lines, CellTiter-Glo viability, 72 h; series mostly up to 46 µM. In short, it runs like this:
(§1)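 Cells were incubated with compound for 72 hr at 37 degree celsius before CellTiter-Glo addition. Luminescence was normalized with no-cell wells as full cytotoxicity and DMSO as baseline.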

A further test has as its system MCC-26. The description is as above. Conditions: MCC and control cell lines, CellTiter-Glo viability, 72 h; series mostly up to 46 µM. Put shortly: as §1
The test system of the next test is MKL-1. The description is as above. Conditions: MCC and control cell lines, CellTiter-Glo viability, 72 h; series mostly up to 46 µM. In short, it runs like this: as §1
(In ATP-based viability assays light output follows the ATP content of the culture.)

The test system of the next test is MKL-2. The description is as above. Conditions: MCC and control cell lines, CellTiter-Glo viability, 72 h; series mostly up to 46 µM. In short, it runs like this:
as §1

The subject of another test is NIH3T3. The test is described as above. Particulars: MCC and control cell lines, CellTiter-Glo viability, 72 h; at 44.8 µM (top of the series) unless noted. Put shortly:
as §1

The test system of another test is UISO. The test is described as above. Conditions: MCC and control cell lines, CellTiter-Glo viability, 72 h; series mostly up to 46 µM. Put shortly: as §1
Another test concerns WaGa. The description is as above. Conditions: MCC and control cell lines, CellTiter-Glo viability, 72 h; series mostly up to 46 µM. In short, it runs like this: as §1
The test system of another test is C33A. As to the kind of experiment: Primary qHTS to identify gynecologic anti-cancer compounds using libraries of approved drugs and bioactive compounds (AID 1345084). Also: nearly all actives have a fitted effect of over 55% in size. Conditions: Gynecologic cancer cell panel viability, ATPlite luminescence, 48 h; series mostly up to 57.5 µM. Put shortly: (§2)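 Five-point cytotoxicity, 48 h drug exposure at 37 C, 5% CO2, on cells seeded 16 h beforehand. ATP content read by ATPlite luminescence.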
Background: In qHTS, concentration-response curves come from the screen itself.

A further test deals with CAOV3. The test is described as above. Conditions: Gynecologic cancer cell panel viability, ATPlite luminescence, 48 h; series mostly up to 57.5 µM. In short, it runs like this:
as §2

In a further test the test system is CASKI. Described as above. Particulars: Gynecologic cancer cell panel viability, ATPlite luminescence, 48 h; series mostly up to 57.5 µM. In short, it runs like this: as §2
Another test relates to Es-2. The test is described as above. Conditions: Gynecologic cancer cell panel viability, ATPlite luminescence, 48 h; series mostly up to 57.5 µM. Put shortly:
as §2

In a further test the test system is HeLa. The description is as above. Conditions: Gynecologic cancer cell panel viability, ATPlite luminescence, 48 h; series mostly up to 57.5 µM. Put shortly: as §2
A further test has as its system Hek293T. The description is as above. Conditions: Gynecologic cancer cell panel viability, ATPlite luminescence, 48 h, control line for the selectivity index; series mostly up to 57.5 µM. In short, it runs like this: as §2
A further test concerns JEG-3. The description is as above. Particulars: Gynecologic cancer cell panel viability, ATPlite luminescence, 48 h; series mostly up to 57.5 µM. Put shortly: as §2
A further test has as its system OV90. The test is described as above. Conditions: Gynecologic cancer cell panel viability, ATPlite luminescence, 48 h; series mostly up to 57.5 µM. In short, it runs like this: as §2
A further test deals with PA-1. The description is as above. Particulars: Gynecologic cancer cell panel viability, ATPlite luminescence, 48 h; series mostly up to 57.5 µM. In short, it runs like this:
as §2

The test system of a further test is SKOV3. Described as above. Conditions: Gynecologic cancer cell panel viability, ATPlite luminescence, 48 h; series mostly up to 57.5 µM. Put shortly: as §2
The test system of the next test is Tov-21-G. Described as above. Conditions: Gynecologic cancer cell panel viability, ATPlite luminescence, 48 h; series mostly up to 57.5 µM. Put shortly: as §2
The subject of the next test is Tov112D. The description is as above. Conditions: Gynecologic cancer cell panel viability, ATPlite luminescence, 48 h; series mostly up to 57.5 µM. In short, it runs like this:
as §2

Test [1] can be described thus: Drug repurposing screens with cells derived from glioblastoma tumor samples (AID 1345199). Also: nearly all actives have a fitted effect of over 40% in size. Particulars: GBM patient neurospheres viability, ATP luminescence, 48 h; Potency: tumour line A unless noted; series mostly up to 45.9 µM. Put shortly:
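Four patient lines of CD133+ GBM neurospheres were screened at several concentrations; hits were retested in those lines plus three slower-growing GBM lines, using 48-hour treatment and ATP-based viability.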

In the case of `O=S(=O)(O)C(F)(F)C(F)(F)C(F)(F)C(F)(F)F`, the Potency entry in the test with MCC-13, with MCC-26, with MKL-1, with MKL-2, with UISO and in the test on WaGa was “inactive” in each case. Further, the Potency result in the test on C33A, in the test on CAOV3, in the test on CASKI, with Es-2, in the test on HeLa and in the test on Hek293T was “inactive” throughout. Also, the Potency entry in the test on JEG-3, in the test on OV90, in the test on PA-1, in the test with SKOV3, with Tov-21-G and in the test with Tov112D was “inactive” in each case. In addition, the Potency entry in test [1] is “inactive”. The outcome with NIH3T3 was “inactive [at 92 µM]”.
With `COC(C)(C)CCCC(C)C/C=C/C(C)=C/C(=O)OC(C)C` (stereo not drawn), the Potency entry with MCC-13, with MCC-26, with MKL-1, in the test with MKL-2, with UISO and in the test on WaGa was “inactive” each time. Further, the Potency result in the test on C33A, in the test on CASKI, with Es-2, in the test with HeLa, in the test with Hek293T and in the test with JEG-3 was “inactive” throughout. Also, the Potency result in the test with OV90, with PA-1, in the test on SKOV3, in the test on Tov-21-G and with Tov112D was “inactive” in each case. Further, in the test on NIH3T3, the call was inactive.
Regarding `C[C@@]12OC(=O)[C@]1([C@@H](O)[C@@H]1C=CCCC1)NC(=O)[C@H]2CCCl`, the Potency with MCC-13 was 3320 nM (active); in the test with MCC-26, 833 nM (active); in the test with MKL-1 it was 1180 nM (active); with MKL-2, 526 nM (active); with UISO it was 1480 nM (active); in the test with WaGa it was 662 nM (active).
With `CC[C@@H](C(N)=O)N1CCCC1=O`, the Potency result with MCC-13, with MCC-26, in the test with MKL-1, in the test on MKL-2, in the test on UISO and with WaGa was “inactive” each time.
Consider `C=C[C@@H]1CN2CCC1C[C@H]2[C@H](O)c1ccnc2ccccc12` (stereo partly drawn), for which the Potency entry in the test with MCC-13, in the test on MCC-26, with MKL-1, with MKL-2, in the test with UISO and in the test on WaGa was “inactive” throughout.
As to `CC[C@@]1(O)C(=O)OCc2c1cc1n(c2=O)Cc2cc3ccccc3nc2-1`, the Potency in the test on MCC-13 was 26.4 nM (active); in the test with MCC-26, 74.3 nM (active); in the test on MKL-1, 33.2 nM (active); with MKL-2 it was 74.3 nM (active); with UISO, 29.6 nM (active); in the test with WaGa, 20.9 nM (active).
Turning to `CCOC(=O)c1c(C(C#N)=CN)c2ccc(Cl)c(Cl)c2n1C`, the Potency result with MCC-13, in the test with MCC-26, with MKL-1, in the test on MKL-2, with UISO and in the test with WaGa was “inactive” throughout.
`CN[C@@H]1Cc2cccc3[nH]c(=O)n(c23)C1`: the Potency result in the test on MCC-13, in the test on MCC-26, in the test with MKL-1, with MKL-2, in the test on UISO and in the test on WaGa was “inactive” each time.
Regarding `C#C[C@]1(O)C=C[C@@H]2[C@@H]3CCC4=CC(=O)CC[C@@H]4[C@H]3CC[C@@]21CC`, the Potency result in the test with MCC-13, in the test on MCC-26, with MKL-1, in the test with MKL-2, in the test on UISO and in the test with WaGa was “inactive” each time.
Take `CSCC[C@@H](NC(=O)[C@@H](Cc1ccccc1)NC(=O)CNC(=O)CNC(=O)[C@@H](N)Cc1ccc(O)cc1)C(=O)O`: the Potency result in the test with MCC-13, in the test with MCC-26, with MKL-1, in the test with MKL-2, with UISO and in the test on WaGa was “inactive” each time.
Turning to `CCC(=O)OC1CCC2C3CCC4=CC(=O)CC[C@@]4(C)C3CC[C@]12C` (stereo partly drawn), the Potency result in the test with MCC-13, with MCC-26, in the test on MKL-1, in the test with MKL-2, in the test with UISO and with WaGa was “inactive” throughout.
Take `O=[N+]([O-])c1ncc[nH]1`: the Potency entry in the test on MCC-13, with MCC-26, in the test with MKL-1, with MKL-2, with UISO and in the test on WaGa was “inactive” in each case.
